# Experimental data reported in publication PMC5540273 (PLoS ONE, 2017).
# Legend:
# Details in all cases: concentration: 1 μM, replicates: in singlicate; n = 1
# TSSK1B = system: TSSK1B
# TSSK3 = system: TSSK3
# TTK = system: TTK
# TXK = system: TXK
# [1] = system: TYK2(JH1domain-catalytic)
# [2] = system: TYK2(JH2domain-pseudokinase)
# TYRO3 = system: TYRO3
# ULK1 = system: ULK1
# ULK2 = system: ULK2
# ULK3 = system: ULK3
# VEGFR2 = system: T1, VEGFR2
# T1 construct: gene KDR
# VPS34 = system: T2, VPS34
# T2 construct: gene PIK3C3
# VRK2 = system: VRK2
# WEE1 = system: WEE1
# WEE2 = system: WEE2
# WNK1 = system: WNK1
# WNK2 = system: WNK2
# WNK3 = system: WNK3
# WNK4 = system: WNK4
# YANK1 = system: T3, YANK1
# T3 construct: gene STK32A
# 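Also: KINOMEscan kinase panel screen.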
SMILES,%Inh (TSSK1B) [%],%Inh (TSSK3) [%],%Inh (TTK) [%],%Inh (TXK) [%],%Inh [1] [%],%Inh [2] [%],%Inh (TYRO3) [%],%Inh (ULK1) [%],%Inh (ULK2) [%],%Inh (ULK3) [%],%Inh (VEGFR2) [%],%Inh (VPS34) [%],%Inh (VRK2) [%],%Inh (WEE1) [%],%Inh (WEE2) [%],%Inh (WNK1) [%],%Inh (WNK2) [%],%Inh (WNK3) [%],%Inh (WNK4) [%],%Inh (YANK1) [%]
Nc1nccc(-c2c(-c3ccc(F)cc3)ncn2C2CCN(Cc3ccccc3)CC2)n1 [SB-219980],0,0,0,0,7,49,15,31,0,22,1,0,0,0,0,7,12,0,0,28
COc1ccc(Nc2nccc(N3CCC(NC(=O)c4cc5ccccc5s4)C3)n2)cc1 (stereo not shown) [GSK1379738],0,19,0,67,9,26,0,5,0,14,0,0,0,10,0,14,11,34,24,0
COc1ccc(CSc2nnc(-c3ccc4c(c3)CCO4)o2)cc1,0,0,0,0,0,0,0,0,0,0,0,15,0,0,14,0,0,0,0,0
COC(=O)c1cccc(NC(=O)NC2CCN(c3ccnc(Nc4ccc(OC)cc4)n3)C2)c1 (stereo not shown) [GSK1379746],13,7,0,8,33,51,0,0,3,9,0,0,0,7,0,11,4,51,46,0
Fc1ccc(-c2nn3cccc(F)c3c2-c2ccncc2)cc1 [GW475620],0,14,14,5,22,9,0,12,0,12,1,15,22,0,5,5,20,5,9,28
